Screening data as filed in PubChem.
TWEAK Fn14 block – inhibitors of TWEAK-Fn14 signaling, primary screen, luciferase reporter cells, uHTS; TWEAK-stimulated Fn14 reporter cells, luciferase luminescence, 8 h; inhibition, % at 10 µM; 360,000 compounds, 2% hits; AID 1159606, 2016; in the data active = inhibition above about 50%
LMP1 NFkB inh – EBV LMP1-driven NF-kappaB luciferase reporter inhibitors, primary screen, cell-based, luminescence, single point. inhibition, % at 12.5 µM. LMP1-induced NF-kappaB luciferase reporter cells. AID 504558, 2011. 350,000 compounds, 0.69% hits; in the data active = inhibition above about 41%;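 also: 0% = neutral control wells and 100% = reference inhibitor control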
HSF1 activator – HSF-1 activators, primary screen, NIH3T3-HGL cells, MG132 stress, luminescence, single point; activation, % at 9 µM; 300,000 compounds, 1.7% hits; NIH3T3-HGL HSF-1 luciferase reporter, 8 h; 100% = twice DMSO control signal;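 active = mean replicate activation of at least 50% with a set share of replicates each reaching 50%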;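 also: 0% = median of the neutral control wells and 100% = twice that signal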
HSF1 inhib – HSF1 inhibitors in luciferase reporter cells, primary screen, cell-based, NIH3T3, luminescence; activity change, negative = inhibition, % at 7.5 µM (by protocol); 300,000 compounds, 0.77% hits; NIH3T3-HGL HSE-luciferase, MG132-induced, luminescence 8 h; active compounds read low;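 active = more than half of replicate wells show activity change below -50%, luminescence cut by over half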;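 also: luciferase reports HSF-1 transcriptional activity via heat shock element; 0% = median of DMSO wells and -100% = zero luminescence signal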
LGR2 antag – inhibitors of bursicon-induced LGR2 CRE-luciferase signal, primary screen, cell-based, HEK293, CRE-luciferase reporter, bursicon stimulation. Drosophila bursicon receptor LGR2 (rickets). bursicon-stimulated, 4 h. inhibition, % at 9.99 µM. 380,000 compounds, 0.35% hits. AID 720647, 2013;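 active = drop in luminescence signal, shown as inhibition above about 50% in the replicate tests, limit read from the data, passing the limit was not always enough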;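 also: agonist challenge used bursicon conditioned medium at about half maximal strength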
TROY NFkB inh – inhibitors of TROY-driven NF-kB signaling, primary screen, Q293 LMP1-TROYcd cells, NF-kB luciferase, uHTS. Q293 LMP1-TROYcd NF-kB luciferase reporter, 4 h. inhibition, % at 10 µM. 360,000 compounds, 0.98% hits. AID 1347056, 2019;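 active = compounds whose plate-normalised and pattern-corrected inhibition of the luciferase reporter signal at the single screening dose is 50% or more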
The depositor's hits bear a star; u = inconclusive; x = no result given. Most compounds without a hit are left out; they make up all but 3.6% or so of the library.

SMILES	TWEAK Fn14 block	LMP1 NFkB inh	HSF1 activator	HSF1 inhib	LGR2 antag	TROY NFkB inh
CCCN(C)C[C@@H]1Oc2cc(C#CC3CCCC3)ccc2S(=O)(=O)N([C@@H](C)CO)C[C@H]1C	x	x	x	x	5.9	x
O=C(CCc1nnc2ccc(N3CCC4(CC3)OCCO4)nn12)NCc1ccc(F)cc1	-7.0	5.7	-76.6	-72.2*	5.7	-1.4
CC(C)(C)C(CN1CCCC1)OC(=O)c1ccccc1 (configuration not stated)	-7.8	-4.7	-83.7	-79.7*	7.4	1.0
C[C@@H]1CN([C@@H](C)CO)C(=O)c2cccc(NC(=O)C3CCOCC3)c2O[C@H]1CN(C)Cc1ccc(C(F)(F)F)cc1	x	x	x	x	-4.4	x
CCCSc1cc(NCCOC(=O)CCC)c([N+](=O)[O-])c2nonc12	21.3	0.5	-1.3	-1.6	6.4	19.4
O=C(Cc1cccs1)NCC1CCCO1 (configuration not stated)	51.0*	-3.7	-31.4	-30.4	1.0	7.9
Cc1cnc(NC(=O)c2nn(C)cc2[N+](=O)[O-])s1	-10.0	5.5	150.1*	139.0	30.1	-1.4
COC(=O)c1ccc(CSc2nnc(NC(=O)C3CC(=O)N(c4ccc5c(c4)OCCO5)C3)s2)cc1 (configuration not stated)	54.5*	2.4	-19.5	-3.1	-3.3	44.2
C[C@@H]1CN([C@@H](C)CO)S(=O)(=O)c2ccc(C#CC3CCCC3)cc2O[C@H]1CN(C)C(=O)C1CC1	x	x	x	x	13.1	x
O=C(c1cc2ccccc2o1)N1CCN(S(=O)(=O)/C=C/c2ccccc2)CC1	29.0	6.0	4.8	-4.8	-7.0	-8.6
CCOc1ccc(NC2=CC(=O)CC(c3ccco3)C2)cc1 (configuration not stated)	7.2	-1.8	-19.6	0.1	-19.9	19.7
Cc1cccc(NC(=O)c2ccc3c(=O)n4c(nc3c2)CCCCC4)n1	57.1*	21.3	-0.1	2.6	16.9	40.0
COC(=O)c1ccc(CN2CCN(CCc3ccccc3)C(CCO)C2)cc1 (configuration not stated)	1.4	-4.8	-78.0	-72.0*	5.7	10.7
COc1ccc(NC(=O)Nc2ccc3c(c2)C(=O)N([C@@H](C)CO)C[C@@H](C)[C@H](CN(C)C)O3)cc1	x	x	x	x	14.7	x
COc1ccccc1C(=O)NCCOc1ccc(C(C)(C)C)cc1	-3.9	-9.5	3.1	7.8	-0.2	11.1
CO[C@H]1CN(C)C(=O)c2cc(NC(=O)C3CC3)ccc2OC[C@@H](C)N(C(=O)CN(C)C)C[C@H]1C	x	x	x	x	5.0	x
Cc1noc(C)c1NC(=O)Nc1ccc2c(c1)CC(=O)N([C@@H](C)CO)C[C@@H](C)[C@@H](CN(C)S(=O)(=O)c1ccc(Cl)cc1)O2	x	x	x	x	-3.0	x
COc1ccc2c3c([nH]c2c1)[C@@H](CO)N(Cc1ccccc1F)CC31CCN(S(C)(=O)=O)CC1	x	x	x	x	3.5	x
Cc1nn(-c2ccccc2)c(Cl)c1/C=C1\SC(=S)N(CCCCCC(=O)O)C1=O	-2.6	-9.1	23.3	15.5	9.1	26.1
C[C@@H]1CCCCO[C@@H](CN(C)Cc2ccc(C(F)(F)F)cc2)[C@H](C)CN([C@H](C)CO)C(=O)c2cc(NS(=O)(=O)c3cccs3)ccc2O1	x	x	x	x	5.7	x
COc1ccc(-c2coc3cc4oc(=O)c(CC(=O)O)c(C)c4cc23)cc1	-5.3	-3.0	71.0*	20.8	7.6	-0.3
C[C@@H]1CN([C@H](C)CO)C(=O)c2cc(NC(=O)Nc3ccc(F)cc3)ccc2O[C@H]1CN(C)S(=O)(=O)c1cccs1	x	x	x	x	-9.7	x
Cc1ccc(C(=O)Sc2cccccc2=O)cc1	101.8*	-18.6	23.0	14.9	1.3	-31.7
COc1ccc2c3c(n(C)c2c1)[C@@H](CO)N(C(=O)CN(C)C)CC31CN(S(C)(=O)=O)C1	x	x	x	x	-15.9	x
Cc1cc(C=C2C(=O)c3ccccc3C2=O)c(C)n1-c1ccccc1	89.0*	12.8	-56.7	u	x	30.7
SMILES	TWEAK Fn14 block	LMP1 NFkB inh	HSF1 activator	HSF1 inhib	LGR2 antag	TROY NFkB inh
O=C(C[C@@H]1C[C@H]2c3cc(NC(=O)c4cccnc4)ccc3O[C@H]2[C@@H](CO)O1)NCc1cccnc1	x	x	x	x	-20.6	x
Cc1ccccc1S(=O)(=O)N(C)C[C@@H]1OCc2cn(nn2)CCCC(=O)N([C@@H](C)CO)C[C@@H]1C	x	x	x	x	-9.1	x
CCOC(=O)N1CCC(N2C(=O)c3ccccc3C2Nc2cc(C(=O)OC)cc(C(=O)OC)c2)CC1 (configuration not stated)	-4.3	4.4	-82.0	-77.5*	x	6.7
Oc1c(Br)cc(Br)cc1C=Nc1ccc2c(c1)OCO2	-0.5	-0.8	x	x	-7.9	-17.2
COc1cccc(-c2cnc(C(O)c3cccc(F)c3)[nH]2)c1 (configuration not stated)	41.6	x	x	x	-44.0	52.1*
CC(=NNC(=S)Nc1ccc(C)cc1)c1ccccn1	-42.7	62.0*	x	x	-32.1	-34.1
Cc1ccc(NS(=O)(=O)c2ccc3c(c2)C(=O)c2ccccc2C3=O)c(C)c1	-4.0	-7.0	x	x	7.5	-9.2
CN(C)CCNc1nc2sc3c(c2c(=O)n1-c1ccccc1)CCCCC3	-10.4	-5.4	50.4*	13.9	-13.6	-18.0
CC(C)NC(=O)COc1coc(CN2CCN(c3ccccc3)CC2)cc1=O	11.4	-2.5	-63.4	-52.8*	-5.6	-14.6
Cc1cc(C)c(C#N)c(SCc2ccccc2)n1	22.6	1.5	12.5	8.2	x	-15.4
CN1C(=O)c2cc(NC(=O)c3cscn3)ccc2OC[C@H]2O[C@H](CC(=O)N3CCCCC3)CC[C@@H]21	x	x	x	x	31.6	x
CN1c2ccccc2C(C)(C)C12C=Cc1cc(O)ccc1O2 (configuration not stated)	53.4*	-8.3	-2.8	13.1	17.9	34.3
COCC(=O)N1[C@@H]2c3ccc(-c4cccnc4)c(=O)n3C[C@@H]2[C@@H](CO)[C@@H]1C(=O)Nc1ccccc1	x	x	x	x	12.7	x
CCc1nnc(NC(=O)CSc2nnc(-c3ccc(S(=O)(=O)N(CC)CC)cc3)n2CC)s1	82.8*	-14.5	-13.0	-0.6	-2.5	-7.5
COCC(C)NC(=O)c1ccc2nc(-c3ccccc3)c(-c3ccccc3)nc2c1 (configuration not stated)	1.0	11.1	-85.5	-81.3*	-7.1	7.5
Cc1cccc(N2C(=O)CS/C2=N\NC(=O)c2ccc(Br)cc2)c1C	-0.1	-4.3	-78.2	-72.1*	4.9	-4.7
Cc1ccc(NC(=O)COc2ccccc2C(N)=O)cc1S(=O)(=O)N1CCCCCC1	58.1*	22.4	x	x	19.8	43.8
CCOc1ccc(S(=O)(=O)NNC(=S)Nc2ccc(Br)cc2)cc1	-5.5	-8.5	112.6*	86.6	-3.3	12.4
C[C@@H]1CN([C@H](C)CO)C(=O)c2cc(C#C[C@@H](C)O)cnc2O[C@@H]1CN(C)C(=O)Nc1ccc(C(F)(F)F)cc1	x	x	x	x	16.8	x
